D2 ag-1: Beta-Arrestin HTS for Positive Allosteric Modulators of the Human D2 Dopamine Receptor: Agonists; D(2) dopamine receptor (Homo sapiens), P14416; DiscoveRx PathHunter D2 beta-arrestin, luminescence, 90 min; 100% = 57 uM dopamine signal; activation, % (concentration not given with the values); hit rate 0.084% among 360,000; AID 624465, 2012; in the data active means activation above about 40%; inconclusive means between about 15% and that limit
Target sequence (P14416 whole entry, looked up): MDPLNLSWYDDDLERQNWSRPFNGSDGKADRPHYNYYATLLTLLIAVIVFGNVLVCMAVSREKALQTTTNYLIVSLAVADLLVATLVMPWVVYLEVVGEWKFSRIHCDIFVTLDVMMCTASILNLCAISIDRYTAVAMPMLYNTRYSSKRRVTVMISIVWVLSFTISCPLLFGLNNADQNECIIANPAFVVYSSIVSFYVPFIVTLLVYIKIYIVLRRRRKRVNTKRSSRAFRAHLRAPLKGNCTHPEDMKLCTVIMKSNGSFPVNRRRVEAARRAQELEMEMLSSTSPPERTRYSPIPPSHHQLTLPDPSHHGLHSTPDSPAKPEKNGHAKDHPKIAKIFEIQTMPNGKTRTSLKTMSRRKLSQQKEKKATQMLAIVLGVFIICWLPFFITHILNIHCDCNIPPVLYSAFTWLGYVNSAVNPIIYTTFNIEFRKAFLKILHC
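Agonist mode: compounds alone added to overnight-plated D2 PathHunter cells for 90 min at 37 C, with 57 uM final dopamine (EC100) defining full response. Beta-arrestin recruitment detected by chemiluminescent reagent, read after 1 h at ambient temperature.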
D2 PAM-1: HTS Assay for Positive Allosteric Modulators of the Human D2 Dopamine Receptor: Primary Screen for Potentiators; HEK293 T-REx D2, calcium flux, EC20 dopamine potentiation; potentiation, % at 10 µM; hit rate 0.34% among 340,000; AID 485347, 2010;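 active means potentiation over 3 SD above the plate norm, cut at about 30% in these data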; further: 0% is about no effect
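Calcium flux readout, no-wash dye, 1 read/s. Inducible HEK293 Trex D2 line, overnight 30 C. Compound alone 180 s (agonist flags), then EC20 dopamine, another 180 s to score potentiation.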
D2 PAM-2: Beta-Arrestin HTS for Positive Allosteric Modulators of the Human D2 Dopamine Receptor: Potentiators | D(2) dopamine receptor (Homo sapiens), P14416 | DiscoveRx D2 beta-arrestin cells, luminescence, 90 min; 100% = 57 uM dopamine signal | potentiation, % (no concentration beside the values) | hit rate 0.23% among 360,000 | AID 624464, 2012; in the data active means potentiation above about 50%; inconclusive means mostly about 30% to 49%
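PathHunter D2 cells, attached overnight at 37 deg C, received compound in DMSO plus dopamine at EC20 (50 nM final) for 90 min at 37 deg C. Beta-arrestin recruitment was read as luminescence after 1 h with detection reagent at ambient temperature.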
D2 antagonist: HTS Assay for Allosteric Antagonists of the Human D2 Dopamine Receptor: Primary Screen for Antagonists | D(2) dopamine receptor (Homo sapiens), P14416 | HEK293 TREx D2 cells, calcium flux, dopamine EC80 | inhibition, % at 10 µM | hit rate 2% among 340,000 | AID 485344, 2010; in the data active means inhibition above about 30%; inactive means below that, where a call was filed; further: 0% is about no effect
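Read-out: kinetic calcium fluorescence (1 cycle/s) in inducible HEK293 T-REx D2 cells after an EC80 dopamine addition that followed 180 s compound preincubation. Loss of the dopamine response indicates antagonism.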
D2 ag-2: HTS Assay for Allosteric Agonists of the Human D2 Dopamine Receptor: Primary Screen for Agonists; HEK293 T-REx D2 cells, calcium flux agonist mode; activation, % at 2 µM; hit rate 0.53% among 340,000;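 active means activation over 3 SD above normal in the single-dose calcium agonist read, cut at about 30% in these data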; further: 0% is about no effect
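Calcium-flux readout, 1 cycle/sec over 180 s following compound pin transfer, in inducible HEK293 Trex D2 cells (force-coupled); dopamine controls included. Positive calcium responses during this window marked compounds as potential agonists.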
* marks the source's active call; other numbers are inactive results; ? = inconclusive; . = no result shown. Shown are actives, neighbours in structure and some others; about 2.4% of the full set was active somewhere.

SMILES	D2 ag-1	D2 PAM-1	D2 PAM-2	D2 antagonist	D2 ag-2
Cc1ccc(S(=O)(=O)c2nnn3c2nc(NC(C)C)c2sccc23)cc1	.	1	.	.	0
CC(C)(C)c1ccc(O)c(N=Cc2cc(Br)ccc2O)c1	-1	3	0	9	0
CCc1cccc(NC(=O)Nc2cccs2)c1	1	-11	-38	32*	1
Cc1nn2c(=O)cc(COC(=O)C(c3ccccc3)c3ccccc3)nc2s1	.	-5	.	.	1
CC1CCN(CCCOc2ccc(Br)cc2Cl)CC1	0	-34	-3	47*	2
COc1ccc(S(=O)(=O)N(C)C)cc1NC(=O)CCCSc1ccccc1	-4	.	-19	48*	-1
O=C(Nc1cccnc1)c1cc(-c2ccc(Cl)cc2Cl)on1	3	7	-2	35*	1
CCCCCCCN(c1ccccc1)[C@@H]1C[C@H]2CCCC(=O)N3CC[C@@H](C1)[C@@H]23	-1	.	-34	.	.
COCCCNCCOc1ccccc1-c1ccccc1	-1	-33	-13	93*	2
COC(=O)c1sccc1NC(=O)Cc1ccc(Br)cc1	2	-6	-8	42*	-1
CCOc1ccc(NC(=O)CCn2c(=O)c3cccn3c3cccnc32)cc1	.	3	.	.	-1
O=C(Nc1ccc(F)cc1)c1ncn(-c2ccccc2)n1	.	-18	.	.	0
O=C(O)COc1ccccc1/C=C1\SC(=S)N(NC(=O)c2ccccc2O)C1=O	-3	-10	8	7	0
COc1ccc(OC)c(NC(=O)CSc2nncc(=O)n2N)c1	-4	-15	-9	36*	1
COC(=O)c1ccc(C(c2c(N)n(CC(C)C)c(=O)[nH]c2=O)N2CCN(c3ccccc3)CC2)cc1 (configuration not stated)	1	.	-3	.	.
Cc1oc(-c2cccc(C(F)(F)F)c2)nc1CN1CCC[C@H]1CO	0	-28	-13	70*	-1
Cc1ccc(CN2CCN(/N=C/c3ccc(C(F)(F)F)cc3)CC2)cc1	1	-3	-15	-26	0
CC(=O)Nc1ccc(N2C(=O)c3cccc4c(O)ccc(c34)C2=O)cc1	12	-8	18	27	64*
CCc1ccc(NC(=O)c2ccc3ncsc3c2)cc1	.	-12	.	-7	0
COc1cccc2sc(N(Cc3cccnc3)C(=O)c3ccc4c(c3)OCCO4)nc12	.	-4	.	.	0
C=C1CC[C@@H]2[C@](C)(CCC[C@@]2(C)/C=C/[C@@H](O)C(C)(C)O)[C@H]1CC(=O)NCCS(=O)(=O)O	0	.	3	.	.
Cc1ccc(/C=C/C(=O)Oc2ccc(C#N)cc2)o1	.	3	.	48*	0
O=C(NCc1ccccc1)c1nn(-c2ccccc2)nc1CO	.	-4	.	.	.
CC12CN(Cc3ccccc3)CC(C)(CN(Cc3ccccc3)C1)C2=O	1	5	-8	-9	1
Nc1ccc(C(=O)O)cc1[N+](=O)[O-]	-5	-1	-6	-18	0
SMILES	D2 ag-1	D2 PAM-1	D2 PAM-2	D2 antagonist	D2 ag-2
CC(=O)Nc1ccc(OC(=O)c2ccc(Br)c([N+](=O)[O-])c2)cc1	-2	0	-8	30*	0
O=C(c1ccco1)N1CCCN(C(=O)c2ccco2)CC1	0	4	-2	13	1
Cc1ccc(C)c(N2CCN(CCCNC(=O)c3cnn(-c4ccccc4Cl)c3C3CCN(C(=O)OC(C)(C)C)CC3)CC2)c1	.	-11	.	.	2
CCc1nc(SC)ncc1C(=O)NCc1cccc(Br)c1	.	4	.	.	-3
COc1ccc(/C(N)=N/OC(=O)c2ccco2)cc1OC	10	32*	7	-6	0
CCN(Cc1ccccc1)C(=O)Cn1c(=O)n(-c2ccc(F)c(Cl)c2)c(=O)c2sc3ccccc3c21	.	1	.	.	1
CC1(C2CC2)NC(=O)N(CC(=O)NCc2ccc(Cl)cc2Cl)C1=O (configuration not stated)	-9	12	-3	40*	0
CCCn1c(N)c(CC)c(=O)[nH]c1=O	1	4	-4	6	0
COc1cc(C(=O)ON=C2C3CC4CC(C3)CC2C4)cc(OC)c1OC	45*	3	18	-16	-1
Cc1ccc(/C=N/N2CCN(Cc3ccc(C)cc3)CC2)cc1	1	-20	-13	55*	0
Cc1ccc(C(C)C)cc1NC(=O)Nc1ccc([N+](=O)[O-])cc1	9	-23	-23	37*	4
O=C1c2cccc3c(N4CCCCC4)ccc(c23)C(=O)N1c1cccc(O)c1	0	-7	3	16	57*
CC1CCN(CCOc2cccc(Br)c2)CC1	-2	-28	-17	98*	29
CC1(C)CC(NC(=O)c2cc([N+](=O)[O-])cc([N+](=O)[O-])c2)CC(C)(C)N1	4	-15	-1	0	0
O=C(NNc1nc2c(F)cc(F)cc2s1)C1=COCCO1	0	2	-1	39*	-1
CCOc1ccccc1NC(=O)Nc1ccc2c(c1)OCO2	-5	-10	-26	-4	0
COc1ccc(CCNC(=O)CSc2cn(CCNC(=O)c3cccc(C(F)(F)F)c3)c3ccccc23)cc1OC	.	-1	.	.	0
COc1cccc(CN2CCc3ccc(NC(=O)CCc4ccc(C)cc4)cc3C2)c1O	-7	-20	-41	31*	0
CCN(CC)c1ccc(/C=N/NC(=O)CNC(=O)c2ccc3c(c2)OCCO3)cc1	-8	-19	-18	33*	0
COc1ccccc1-c1ccc(SCC(=O)NCCc2ccccc2)nn1	-1	-2	-7	48*	-2
CCOc1ccc2nc(NC(=O)COC)sc2c1	-1	34*	-1	1	0
CN(Cc1ccccc1)C(=O)Nc1ccc2c(c1)N(C)C(=O)c1ccccc1S2	.	-4	.	.	3
COc1ccccc1OCCCCN1CCN(C(c2ccccc2)c2ccccc2)CC1	-3	-19	-14	61*	25
O=c1cc(CSc2ccc(S(=O)(=O)N3CCCCC3)cn2)nc2sccn12	-2	33*	0	3	-1
COc1cccc(-n2c(SCc3ccc(F)cc3)nc3c([nH]c4ccccc43)c2=O)c1	.	11	.	.	0
COC(=O)c1c(NC(=O)Cc2cccs2)sc2c1CCCC2	-3	3	3	-2	0

Bioassay records from PubChem.
